# This is a sample that favours compounds with a hit; in the whole collection about 0.45% have one here.
# Integrin act MD – qHTS for Activators of Integrin-Mediated Alleviation for Muscular Dystrophy; Potency, µM (highest dose often 38.3 µM), usual class: activators; alpha7betagal myoblasts, beta-gal FDG fluorescence, 48 h; 350,000 tested, 0.064% active; note: nearly all actives have a fitted effect of over 60% in size
#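 alpha7betagal+/- myoblasts (passage 13, 250/well) treated 48 h at 37C with compounds at 1:260 dilution of DMSO stock. Lysed, then beta-galactosidase activity read as FDG fluorescence (ex 480/em 540) after 30 min, with pre-read for autofluorescence.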
# CBFb RUNX1 block – qHTS Assay for Compounds Blocking the Interaction Between CBF-beta and RUNX1 for the Treatment of Acute Myeloid Leukemia; Runt-related transcription factor 1 (Homo sapiens) + Core-binding factor subunit beta …; AlphaScreen CBFb-His/RUNX1-biotin binding, biochemical; Potency, µM (series often up to 59.8 µM), hits mostly inhibitors; 230,000 tested, under 10 active; AID 1477, 2009
#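 Read-out: AlphaScreen. Format: His-CBF-beta with biotinylated RUNX1 (30 nM each) preincubated 20 min, compound 15 min, Ni-chelate plus streptavidin beads 90 min; room temperature throughout.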
# ERG-DNA inh – qHTS for Small Molecule Inhibitors of the ERG Ets/DNA interaction; 370,000 tested, 0.028% active; Transcriptional regulator ERG (Homo sapiens), P11308; Potency, µM (highest dose often 76.9 µM), hits mostly inhibitors; fluorescence polarization, His-ERG Ets domain / labelled DNA; active = well fitted inhibition curve with a large enough effect in the polarisation, with a control signal flat; inconclusive = small, poorly fitted or top-dose-only effect, or effect the other way, or a change in a side signal; inactive = no such curve, though single readings can be large or run the other way; the % refers to the polarisation;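 note: polarization taken with two DNA probes labelled with fluorescein and Texas red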
#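 His-tagged ERG Ets domain (1 uM in the protein solution; 300mM KCl, 50mM Tris-HCl, 1mM EDTA, 1mM DTT, pH 7.5) received compound, then a probe mix of 5 nM fluorescein-DNA and 100nM Texas-615-DNA. Fluorescence polarization was read for both dyes.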
# TR SRC2 fluor cs – Total Fluorescence Counterscreen for Inhibitors of the Interaction of Thyroid Hormone Receptor and Steroid Receptor Coregulator 2; TRb/SRC2 Texas Red total fluorescence interference; Potency, µM (top dose mostly 106 µM); 280,000 tested, 0.29% active; AID 1479, 2009; active = well fitted curve in either direction with a large enough effect; inconclusive = small, poorly fitted or top-dose-only effect
#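 Human TRβ ligand-binding domain (0.6 uM) and Texas Red SRC2 peptide (20 nM) in Tris buffer with 1 uM T3 and 5% DMSO were incubated with pinned compound for 5 hr at ambient temperature. Total fluorescence was computed as S + 2P (555/632 nm).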
# TRb SRC2 PPI – qHTS for Inhibitors of the Interaction of Thyroid Hormone Receptor and Steroid Receptor Coregulator 2 | 280,000 tested, 0.065% active | Potency, µM (doses to about 106 µM), actives largely listed as inhibitors | AID 1469, 2008 | Thyroid hormone receptor beta (Homo sapiens), P10828 | TRbeta-SRC2 peptide binding, fluorescence polarization; receptor liganded with 1 µM T3; note: nearly all actives have a fitted effect of over 50% in size
#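 Decrease in fluorescence polarization of 20 nM Texas Red SRC2 coactivator peptide flagged inhibition of its binding to 0.6 uM TRb LBD; 1 uM T3 included, incubation 5 hr, ex 555/em 632 nm.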
# RGS12 GoLoco inh – qHTS Assay for Inhibitors of RGS12 GoLoco Motif Activity (Red Fluorophore). Guanine nucleotide-binding protein G(i) subunit alpha-1 (Homo sapiens), P63096. Gai1:RGS12 GoLoco peptide FP, rhodamine, 10 min. Potency, µM (titrated, usually from 61.6 µM), hits mostly inhibitors. 230,000 tested, 0.44% active. AID 880, 2007; active = well fitted inhibition curve with a large enough effect, not every such curve was filed as active; inactive = no such curve, though single readings can be large or run the other way; note: nearly all actives have a fitted effect of over 30% in size
# Target sequence (P63096 whole entry, looked up): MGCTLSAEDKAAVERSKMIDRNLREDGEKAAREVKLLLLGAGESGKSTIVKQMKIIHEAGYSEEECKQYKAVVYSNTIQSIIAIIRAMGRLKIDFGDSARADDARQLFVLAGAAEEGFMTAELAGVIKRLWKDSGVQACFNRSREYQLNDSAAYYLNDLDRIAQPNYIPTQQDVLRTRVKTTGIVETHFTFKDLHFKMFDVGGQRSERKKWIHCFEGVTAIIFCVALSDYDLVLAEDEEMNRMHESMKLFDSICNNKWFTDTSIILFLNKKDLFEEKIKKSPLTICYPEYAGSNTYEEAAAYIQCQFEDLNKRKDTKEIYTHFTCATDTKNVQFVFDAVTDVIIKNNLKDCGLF
# Numbers stand for hits; i = inactive; ? = inconclusive; nt = no result shown; [ ] = dose if it differs, or a comment. Unless noted, calls come from the whole dose curve; as a rule, active = well fitted curve in the direction sought with a large enough effect; inconclusive = small, poorly fitted or top-dose-only effect, or another doubt; inactive = no such curve, though single readings can be large; an effect the other way counts as inactive or inconclusive.
SMILES,Integrin act MD,CBFb RUNX1 block,ERG-DNA inh,TR SRC2 fluor cs,TRb SRC2 PPI,RGS12 GoLoco inh
COc1ccccc1OCC(=O)OC/C(O)=C(\C#N)c1nc2ccccc2[nH]1,i,i,i,2.5µM[quencher],?,i
Cc1ccc(N)c(Cl)c1,nt,i,nt,i,i,nt
CN(C)[C@H]1C(=O)C(C(=O)NCN2CCCC2)=C(O)[C@]2(O)C(=O)C3=C(O)c4c(O)cccc4[C@](C)(O)[C@H]3C[C@H]12,nt,nt,nt,14µM[quencher],?,i[14.2 µM]
CC(C)NCc1c(O)c(Br)cc2oc3c(c12)CCCC3,i,i,i,i,i,5.62µM
CN1CCc2c(sc3c2C(=O)NC(c2ccccn2)N3)C1 (configuration not stated),i,i,?,44.7µM[fluorescent],10µM,28.2µM
CCN(CC)CCOC(c1ccccc1)c1ccc(C)cc1 (configuration not stated),i,i,i,i,i,i
COCCOCCOCCOC,nt,nt,nt,i,i,nt
CCOC(=O)c1ccc2c(c1)N(C)C(=O)c1ccccc1S2,i,nt,i,nt,nt,nt
O=C(O)/C=C/C(=O)Nc1ccc(SC(F)(F)C(F)(F)C(F)(F)F)cc1,i,i,i,i,32µM,i
O=C1c2cc(O)cc(O)c2OC[C@@H]1c1ccc(O)c(O)c1,nt,i,nt,i,i,nt
CNC(=O)c1c(NC(=O)Cc2coc3ccc(C)cc23)sc2c1CCCC2,nt,nt,i,?,i,nt
CSC(=Nc1ccc(Cl)cc1)N[n+]1ccccc1,i,i,i,i,i,7.08µM
Cc1ccccc1OCC(=O)Nc1ccc(S(=O)(=O)Nc2ncccn2)cc1,nt,nt,i,10000µM[quencher],i,nt
N=C1CCC(=N)c2c1c(O)c1ccccc1c2O,i,nt,?,45µM[fluorescent],32µM,i
CCOc1cc(CNS(=O)(=O)c2ccc3c(c2)CC(=O)N3C)cc(OCC)c1OCC,i,nt,i,18µM[quencher],i,nt
O=C(O)CCn1cc(/C=C2/NC(=S)N(c3ccccc3)C2=O)c(-c2ccccc2)n1,20µM,i,i,i,i,i
Cc1cc(-c2ccccc2C(=O)O)on1,i,i,i,i,i,i
CCCN1C2CCCC1CC(NC(=O)c1cccc([N+](=O)[O-])c1)C2 (configuration not stated),10µM,nt,i,nt,nt,nt
C[Si](Cl)(Cl)c1ccccc1,nt,nt,nt,i,i,nt
CCn1cc2nc(SCc3cc(C)ccc3C)n(Cc3ccc(OC)cc3)c(=O)c2n1,nt,nt,i,i,i,nt
CCCCCCCCCCCCCC(=O)OC,nt,nt,nt,i,i,nt
CN1C(=O)Cc2cc(S(=O)(=O)NCc3cccs3)ccc21,i,i,i,i,i,i
Oc1ccccc1N=Cc1c(O)ccc2ccccc12,i,i,i,i,i,i
COc1ccc(S(=O)(=O)Cc2ccc(C(=O)NC3CC3)o2)cc1,i,i,i,i,i,i
NCCCC[C@H](NC(=O)CNC(=O)[C@@H]1CCCN1C(=O)[C@H](Cc1ccc(O)cc1)NC(=O)CN)C(=O)N[C@@H](Cc1ccccc1)C(=O)O,nt,i,nt,i,i,nt
SMILES,Integrin act MD,CBFb RUNX1 block,ERG-DNA inh,TR SRC2 fluor cs,TRb SRC2 PPI,RGS12 GoLoco inh
COc1ccccc1C(=O)NCC(=O)N=Nc1c(O)n(C(C)C)c2ccccc12,11.2µM,nt,i,nt,nt,nt
O=C1CCCC(O)=C1N=Nc1c(Cl)cc(C(F)(F)F)cc1Cl,i,?,?,28.2µM[fluorescent],1.41µM,i
Oc1ccc(Nc2nc3ccccc3nc2Nc2ccc(O)cc2)cc1,i,i,i,i,i,2.51µM
Nc1nc(Sc2ccc([N+](=O)[O-])c3nonc23)c2[nH]cnc2n1,i,nt,nt,nt,nt,1.6µM
Cc1oc2ncn(C)c(=O)c2c1C(=O)NC(C)c1ccccc1 (configuration not stated),nt,nt,i,0.282µM[quencher],i,nt
CNC(=O)COC(=O)c1cc(-c2ccco2)nc2ccccc12,?,nt,i,i,i,i
CCO[Si](CCC#N)(OCC)OCC,nt,nt,nt,i,i,nt
CN(C)[C@@H]1C(=O)C(C(=O)NCN2CCCC2)=C(O)[C@@]2(O)C(=O)C3=C(O)c4c(O)cccc4[C@@](C)(O)C3CC12 (some centres not stated),nt,nt,nt,?,i,i
CCCC(=O)N(C1CC(C)C(C#N)(C#N)C1(C#N)C#N)N(C)C (configuration not stated),i,i,i,i,i,11.2µM
CC(C)(CCCCCCCCCCC(C)(C)CC(=O)O)CC(=O)O,nt,i,nt,i,i,nt
CC(C)(C)OC(=O)N[C@@H](Cc1ccccc1)c1nnc(S(=O)(=O)Cc2ccccc2)o1,nt,i,nt,i,i,17.8µM
Cc1ccccc1OCc1ccc(-c2nc(C#N)c(N3CCN(C)CC3)o2)o1,nt,nt,i,i,i,nt
Cc1ccccc1OCc1ccc(-c2nc(C#N)c(N3CCN(c4ccccc4)CC3)o2)o1,nt,nt,i,4µM[quencher],i,nt
Cc1c(C(=O)O)cccc1-n1c(C)cc(/C=N/Nc2ccc([N+](=O)[O-])cn2)c1C,2.82µM,?,i,i,i,i
COc1ccc2c(c1)C(=O)[C@H](OC(=O)N[C@H](C)C1CCCCC1)[C@@H](c1ccc(OC)c(Br)c1)O2,nt,i,nt,i,i,i
COc1ccc(NC(=O)c2ccc(-c3ccc([N+](=O)[O-])cc3)o2)cc1,i,i,i,32µM[quencher],?,i
COc1cc(C2Nc3ccccc3-c3cc(C)nn32)ccc1O (configuration not stated),nt,nt,i,i,i,nt
O=[N+]([O-])C(CO)(CO)CO,nt,nt,nt,i,i,nt
CC(=O)c1c(C(C)=O)c(C)n(-c2ccc(N)c(C)c2)c1C,i,i,i,44.7µM[fluorescent],22.4µM,i
CN(C)S(=O)(=O)c1ccc(C(=O)OCC(=O)Nc2sc3c(c2C#N)CCCCC3)cc1,i,i,?,i,i,i
Cc1cc(N=Cc2c(O)ccc3ccccc23)no1,i,i,i,?,50µM,nt
CC1(C)CC(N2CCCCC2)=CC(=[N+]2CCCCC2)C1,?,i,i,i,i,2.51µM
CCNc1cc(N2CCN(C3CCCCC3)CC2)c2noc3c2c1C(=O)c1ccccc1-3,nt,nt,i,i,i,nt
COc1ccc(S(=O)(=O)Cc2ccc(C(=O)NC3CCCCC3)o2)cc1,i,nt,i,5.6µM[quencher],i,nt
COc1ccc(CC(=O)Nc2ccc(S(=O)(=O)N(C)C)cc2)cc1OC,i,i,i,i,i,i
COc1ccc(C2=CC(=O)C=CC2=O)cc1,nt,i,nt,i,i,3.55µM
O=C(O)C1(C(=O)Nc2ccc(Cl)cc2Cl)CC1,nt,nt,nt,i,i,nt
CC(=O)Nc1ccc(S(=O)(=O)NCc2ccc3c(c2)cc(C)n3C)cc1,i,i,14.1µM,?,i,i
CCOc1ccc(S(=O)(=O)NCCC(=O)NCC(c2cccs2)N2CCOCC2)cc1 (configuration not stated),2.2µM,nt,i,nt,nt,nt
Cc1ccc(C)c(CN2C(=O)c3ccccc3S(=O)(=O)c3ccc(C(=O)N4CCOCC4)cc32)c1,nt,nt,i,2.8µM[quencher],i,nt
